Usually AC50 stands for the midpoint of the concentration-response curve, whichever way the signal moves.

Test [1] addresses human Thyroid Receptor alpha (THRa1), THRA (gene 7067) (UniProt P10827). The experiment in a line: ATG_THRa1_TRANS: Attagene TRANS-FACTORIAL HepG2 Assay for human Thyroid Receptor alpha (THRa1) (AID 2283014; active = hit-call score of the fitted dose curve at least 0.9, where 1 is the maximum). The method, boiled down:
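Measured here is mRNA from a GAL4-UAS reporter in transfected HepG2 cells carrying a Gal4-fused receptor, 24 h post-dose. DMSO served as negative control and baseline.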

Read-out in test [2]: E-selectin (Homo sapiens) (UniProt P16581)
The experiment in a line: BSK_3C_Eselectin: BioMAP Diversity Plus: 3C Assay for Eselectin Biomarker Activity (AID 2283015).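 Note: cell surface E-selectin protein quantified by ELISA 24 h after dosing.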 Conditions: primary human endothelial cells (HUVEC); actives raise or lower the signal. The gist of the method: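 Endpoint derived by bidirectional fitting against DMSO vehicle; signal is ELISA-detected E-selectin from primary HUVEC at 24 h post-dosing, with parallel SRB staining (0.1% SRB, 560 nm) flagging cytotoxicity.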

Read-out in test [3]: Interleukin-1 alpha (IL1a), IL1A (gene 3552)
Put plainly: BSK_BE3C_IL1a: BioMAP Diversity Plus: BE3C Assay for Interleukin-1 alpha (IL1a) Biomarker Activity (AID 2283016). As to conditions: primary human bronchial epithelial cells; actives raise or lower the signal. The method, boiled down:
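Cultures of primary human bronchial epithelial cells receive test chemical. After 24 h, IL-1a is quantified by ELISA, while parallel wells are fixed in TCA and SRB-stained for total protein. Changes in either direction are fitted relative to DMSO.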

Read-out in test [4]: Monocyte Chemoattractant Protein-1 (MCP1), CCL2 (gene 6347)
Put plainly: BSK_3C_MCP1: BioMAP Diversity Plus: 3C Assay for Monocyte Chemoattractant Protein-1 (MCP1) Biomarker Activity (AID 2283017). As to conditions: primary human endothelial cells (HUVEC); actives raise or lower the signal. The gist of the method: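 Using human vascular primary endothelium, researchers measured MCP-1 by ELISA 24 h after treatment, with DMSO serving as negative control for bidirectional fitting.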

Read-out in test [5]: Monocyte Chemoattractant Protein-1 (MCP1), CCL2 (gene 6347)
Put plainly: BSK_4H_MCP1: BioMAP Diversity Plus: 4H Assay for Monocyte Chemoattractant Protein-1 (MCP1) Biomarker Activity (AID 2283018). As to conditions: primary human endothelial cells (HUVEC); actives raise or lower the signal. The gist of the method:
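Readout: MCP-1 ELISA on compound-treated HUVEC, sampled 24 h post-dosing. Baseline and negative control DMSO; bidirectional fit. Overt toxicity checked alongside by sulforhodamine B protein staining at time of biomarker measurement.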

Read-out in test [6]: Human Leukocyte Antigen - DR isotype (HLADR), HLA-DRA (gene 3122)
The experiment in a line: BSK_3C_HLADR: BioMAP Diversity Plus: 3C Assay for Human Leukocyte Antigen - DR isotype (HLADR) Biomarker Activity (AID 2283019).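 Note: ELISA of cell-surface HLA-DR on HUVEC 24 h after dosing.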 Conditions: primary human endothelial cells (HUVEC); actives raise or lower the signal. The gist of the method:
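Compound added to primary HUVEC cultures, 24 h incubation, then HLA-DR determined by ELISA; endpoint derived by bidirectional fitting relative to DMSO negative control.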

Read-out in test [7]: Interleukin-8 (IL8), CXCL8 (gene 3576)
The experiment in a line: BSK_3C_IL8: BioMAP Diversity Plus: 3C Assay for Interleukin-8 (IL8) Biomarker Activity (AID 2283020). Conditions: primary human endothelial cells (HUVEC); actives raise or lower the signal. The gist of the method: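 Human vascular endothelial cells (umbilical vein) in the 3C system; IL-8 level detected by ELISA at 24 h post-dose, with DMSO as baseline.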

Read-out in test [8]: Monokine induced gamma interferon (MIG), CXCL9 (gene 4283)
Put plainly: BSK_3C_MIG: BioMAP Diversity Plus: 3C Assay for Monokine induced gamma interferon (MIG) Biomarker Activity (AID 2283021). Conditions: primary human endothelial cells (HUVEC); actives raise or lower the signal. The method, boiled down: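 After 24 h of treatment, human umbilical vein endothelial cultures (3C system) had their MIG biomarker level determined by ELISA, with DMSO serving as negative control.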

Test [9] is described as follows: BSK_3C_SRB: Viability Assessment in the BioMAP Diversity Plus: 3C Assay (AID 2283023).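 Note: cells read 24 h after compound dosing; fitted both ways against DMSO so a hit may be signal rise or drop.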 Conditions: primary human endothelial cells (HUVEC). The method, boiled down: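 Overt cytotoxicity is gauged in parallel confluent HUVEC cultures by SRB total-protein staining at the time of biomarker measurement, 24 h after dosing. Gain or loss of signal is fitted versus DMSO.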

Read-out in test [10]: Matrix Metallopeptidase 1 (MMP1), MMP1 (gene 4312)
The experiment in a line: BSK_BE3C_MMP1: BioMAP Diversity Plus: BE3C Assay for Matrix Metallopeptidase 1 (MMP1) Biomarker Activity (AID 2283024). As to conditions: primary human bronchial epithelial cells; actives raise or lower the signal. The gist of the method:
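Dose cells, wait 24 h, run MMP1 ELISA; cells are human bronchial epithelial primaries. Both increases and decreases relative to DMSO counted.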

Read-out in test [11]: Pselectin, SELP (gene 6403)
Put plainly: BSK_4H_Pselectin: BioMAP Diversity Plus: 4H Assay for Pselectin Biomarker Activity (AID 2283026). Conditions: primary human endothelial cells (HUVEC); actives raise or lower the signal. The gist of the method: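 Human vascular endothelium from umbilical vein; P-selectin measured by ELISA at 24 h post-dose, with cytotoxicity checked by sulforhodamine B total-protein staining in parallel cultures (0.1% SRB after 10% TCA fixation, read at 560 nm).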

A short description of test [12]: BSK_4H_SRB: Viability Assessment in the BioMAP Diversity Plus: 4H Assay (AID 2283027).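 Note: cells exposed to compound for 24 h before staining.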 As to conditions: primary human endothelial cells (HUVEC). The gist of the method:
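Absorbance at 560 nm of SRB-stained total protein served as the viability read-out in confluent primary human umbilical vein endothelium 24 h after chemical treatment. Curves were fitted bidirectionally against DMSO as negative control.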

The nature of test [13]: BSK_BE3C_SRB: Viability Assessment in the BioMAP Diversity Plus: BE3C Assay (AID 2283028).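 Note: measured 24 h after chemical dosing.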 Conditions: primary human bronchial epithelial cells. The method, boiled down: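 SRB total-protein staining (0.1%, after TCA fixation) of chemically dosed human bronchial epithelial primary cells at 24 h; DMSO serves as the negative control for bidirectional curve fitting.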
Read-out in test [14]: Urokinase-type plasminogen activator receptor (uPAR), PLAUR (gene 5329)
The experiment in a line: BSK_4H_uPAR: BioMAP Diversity Plus: 4H Assay for Urokinase-type plasminogen activator receptor (uPAR) Biomarker Activity (AID 2283030). As to conditions: primary human endothelial cells (HUVEC); actives raise or lower the signal. The method, boiled down: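 Endpoint derived via bidirectional curve fitting against DMSO baseline; readout was ELISA detection of uPAR on umbilical vein endothelial cells at 24 h post-treatment, with SRB-stained parallel cultures assessing cytotoxicity.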

Read-out in test [15]: Vascular endothelial growth factor receptor 2 (Homo sapiens) (UniProt P35968)
The experiment in a line: BSK_4H_VEGFRII: BioMAP Diversity Plus: 4H Assay for Vascular endothelial growth factor receptor 2 (VEGFR2) Biomarker Activity (AID 2283031). As to conditions: primary human endothelial cells (HUVEC); actives raise or lower the signal. The gist of the method: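 In this multiplexed HUVEC system, biomarker ELISA was performed after 24 h chemical exposure. Parallel SRB staining (TCA fixation, 560 nm) tracked cytotoxicity; DMSO served as baseline.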

Read-out in test [16]: Human Leukocyte Antigen - DR isotype (HLADR), HLA-DRA (gene 3122)
The experiment in a line: BSK_BE3C_HLADR: BioMAP Diversity Plus: BE3C Assay for Human Leukocyte Antigen - DR isotype (HLADR) Biomarker Activity (AID 2283032). As to conditions: primary human bronchial epithelial cells; actives raise or lower the signal. The method, boiled down:
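Signal came from an ELISA for HLA-DR in human bronchial epithelial primary cells harvested 24 h after treatment; gain- and loss-of-signal fitting used DMSO controls as reference.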

Read-out in test [17]: Vascular cell adhesion molecule 1 (VCAM1), VCAM1 (gene 7412)
The experiment in a line: BSK_4H_VCAM1: BioMAP Diversity Plus: 4H Assay for Vascular cell adhesion molecule 1 (VCAM1) Biomarker Activity (AID 2283033).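 Note: cell-surface VCAM-1 protein measured by ELISA.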 Conditions: primary human endothelial cells (HUVEC); actives raise or lower the signal. The gist of the method: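 Endpoint derived from bidirectional fitting against DMSO controls of VCAM-1 ELISA signal in umbilical vein endothelial cells sampled at 24 h following treatment.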

Test [18] concerns the target human Vitamin D Receptor (VDR), VDR (gene 7421) (UniProt P11473). The experiment in a line: ATG_VDR_TRANS: Attagene TRANS-FACTORIAL HepG2 Assay for human Vitamin D Receptor (VDR) (AID 2283022; active = hit-call score of the fitted dose curve at least 0.9, where 1 is the maximum). The gist of the method:
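Multiplexed TRANS reporter in HepG2; 24 h treatment; reporter mRNA by RT-PCR plus capillary electrophoresis; upregulation scored relative to DMSO.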

Molecules are shown by their SMILES. Records with an inconclusive call do not appear. Activity calls are given as the source filed them. Rule for the calls, unless noted: active = hit-call score of the fitted dose curve at least 0.9, where 1 is the maximum; inactive = score below 0.9.

human Vitamin D Receptor (VDR), VDR (gene 7421), sequence (P11473 whole entry, looked up): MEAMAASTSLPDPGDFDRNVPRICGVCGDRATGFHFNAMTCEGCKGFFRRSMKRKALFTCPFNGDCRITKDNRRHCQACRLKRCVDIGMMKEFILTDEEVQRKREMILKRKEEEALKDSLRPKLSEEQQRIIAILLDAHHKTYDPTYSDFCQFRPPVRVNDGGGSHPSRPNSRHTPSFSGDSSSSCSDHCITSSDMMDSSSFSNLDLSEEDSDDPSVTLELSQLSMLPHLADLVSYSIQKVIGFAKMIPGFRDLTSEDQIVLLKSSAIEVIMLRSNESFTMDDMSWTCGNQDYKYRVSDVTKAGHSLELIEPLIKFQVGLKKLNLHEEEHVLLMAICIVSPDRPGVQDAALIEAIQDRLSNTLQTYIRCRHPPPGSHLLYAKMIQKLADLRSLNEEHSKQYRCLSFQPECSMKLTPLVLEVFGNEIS
E-selectin (Homo sapiens), sequence (P16581 whole entry, looked up): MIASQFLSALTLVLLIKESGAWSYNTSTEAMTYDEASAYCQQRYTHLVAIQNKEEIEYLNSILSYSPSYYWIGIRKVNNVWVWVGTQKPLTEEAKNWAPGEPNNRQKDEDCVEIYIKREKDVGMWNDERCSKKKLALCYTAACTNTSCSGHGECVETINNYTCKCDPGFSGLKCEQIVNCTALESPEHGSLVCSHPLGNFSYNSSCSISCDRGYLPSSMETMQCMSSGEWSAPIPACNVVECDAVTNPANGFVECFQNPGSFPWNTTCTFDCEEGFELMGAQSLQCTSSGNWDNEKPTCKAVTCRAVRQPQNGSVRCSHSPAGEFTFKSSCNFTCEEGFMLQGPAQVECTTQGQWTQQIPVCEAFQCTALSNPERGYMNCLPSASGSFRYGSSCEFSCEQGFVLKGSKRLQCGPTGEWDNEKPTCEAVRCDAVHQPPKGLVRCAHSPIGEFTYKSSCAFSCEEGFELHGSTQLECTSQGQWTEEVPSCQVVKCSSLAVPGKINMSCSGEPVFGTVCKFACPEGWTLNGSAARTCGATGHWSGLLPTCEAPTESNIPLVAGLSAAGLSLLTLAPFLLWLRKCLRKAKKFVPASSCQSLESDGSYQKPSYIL
human Thyroid Receptor alpha (THRa1), THRA (gene 7067), sequence (P10827 whole entry, looked up, the tested form may be a part): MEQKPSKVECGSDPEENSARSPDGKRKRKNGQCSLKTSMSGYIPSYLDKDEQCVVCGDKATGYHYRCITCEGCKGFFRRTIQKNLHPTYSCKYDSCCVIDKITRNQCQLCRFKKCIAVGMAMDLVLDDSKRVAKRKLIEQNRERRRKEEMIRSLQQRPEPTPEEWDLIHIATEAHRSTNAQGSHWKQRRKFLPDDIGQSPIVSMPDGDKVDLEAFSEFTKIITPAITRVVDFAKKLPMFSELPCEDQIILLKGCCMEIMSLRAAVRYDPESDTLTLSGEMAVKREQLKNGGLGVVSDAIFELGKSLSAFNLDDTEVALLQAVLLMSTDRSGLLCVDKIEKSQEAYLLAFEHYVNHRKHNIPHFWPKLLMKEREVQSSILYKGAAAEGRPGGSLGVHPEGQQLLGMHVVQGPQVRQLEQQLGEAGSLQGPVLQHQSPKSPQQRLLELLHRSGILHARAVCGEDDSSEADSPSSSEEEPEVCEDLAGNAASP

With `C=CC=CC=CCCCCC`, the molecule was called inactive in test [1], in test [2], in test [3], in test [4], in test [5] and in test [6]. For the same molecule, the outcome in [7], in test [8], in [9], in test [10], in test [11] and in test [12] was inactive. The result in [13], in test [14], in test [15] and in test [17] was inactive. Also, the AC50 in [16] is 5 µM (active).

For the molecule `OC1OCCOC1O` (stereo not given), the result in [1] and in test [18] was inactive.

In the case of `C=C(C)C(=O)OCCO`, in [18], the result was inactive.

Turning to `COC(F)(F)C(F)(C(F)(F)F)C(F)(F)F`, the call in test [1] and in [18] was inactive.

Consider `OCCc1ccncc1`, for which the outcome in [1] and in test [18] was inactive.

For the molecule `Nc1nc2ccccc2[nH]1`, the molecule was classed as inactive in [1] and in test [18].

Turning to `O=C(O)c1cc(Cl)cc([N+](=O)[O-])c1Cl`, the call in test [1] and in test [18] was inactive.

Take `O=C1CCCC(=O)O1`: the molecule was called inactive in test [1] and in test [18].

Turning to `NC(CO)(CO)CO`, the molecule was classed as inactive in test [18].

Turning to `CC=CC(=O)N(CC)c1ccccc1C`, the molecule was called inactive in test [1] and in [18].

Take `CCc1c(C(=O)O)c(=O)cnn1-c1ccc(Cl)cc1`: in [18], the call was inactive.

For the molecule `C=C[Si](OC(C)=O)(OC(C)=O)OC(C)=O`, the molecule was called inactive in test [1], in test [2], in test [3], in test [4], in test [5] and in test [6]. Further, the result in test [7], in [8], in test [9], in [10], in [11] and in test [12] was inactive. The outcome in test [13], in test [14], in [15], in [16] and in test [17] was inactive.

With `CCO[Si](C)(OCC)OCC`, the outcome in test [2], in [3], in test [4], in test [5], in test [6] and in test [7] was inactive. Further, the result in test [8], in [9], in test [10], in [11], in [12] and in [13] was inactive. In addition, the outcome in test [14], in test [15], in test [16] and in test [17] was inactive.

As for `CCCCCCCOC(=O)CCC`, the result in [1] and in test [18] was inactive.

In the case of `CCc1nccnc1C`, the molecule was classed as inactive in [1] and in [18].

With `Cn1c([N+](=O)[O-])cnc1COC(N)=O`, the molecule was classed as inactive in test [1] and in [18].

In the case of `CC(=O)OCc1ccco1`, the molecule was classed as inactive in [18].

With `Cc1cc(C)c(C(=O)O)c(C)c1`, in test [18], the outcome was inactive.

Regarding `CCOC(=O)NNc1nncc2ccccc12`, the call in test [1] and in test [18] was inactive.

For the molecule `CC(C)c1ccc(C=O)cc1`, the molecule was called inactive in test [1] and in test [18].

On to `COC(=O)c1sccc1S(N)(=O)=O`, for which the result in test [1] and in test [18] was inactive.

As for `CC1(C)S[C@@H]2[C@H](NC(=O)COc3ccccc3)C(=O)N2[C@H]1C(=O)O`, the molecule was classed as inactive in test [18].

Take `O=S(=O)(O)c1ccccc1C=Cc1ccc(-c2ccc(C=Cc3ccccc3S(=O)(=O)O)cc2)cc1`: the molecule was classed as inactive in test [1] and in test [18].

As to `CCCCCCCCCCCCCOP(=O)(O)O`, the molecule was called inactive in test [18].

These data come from PubChem BioAssay (EPA / NIEHS).
